This passage reports growth results from PubChem BioAssay (NCI).

Some test systems named below: SK-MEL-2 melanoma; SN12C renal; UO-31 renal; TK-10 renal; ACHN renal; CAKI-1 renal; A498 renal; CCRF-CEM leukemia; MOLT-4 leukemia; EKVX NSCLC.
Holding throughout (test): NCI-60 one-dose screen, 48 h (100 = growth as untreated, 0 = no growth, -100 = all killed)
Common to all, as to details: 10 µM unless noted

This is part of a sample that, as a whole, favours compounds with a hit. Of some 83,000 tested, about 20% had one in any assay.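 Treatment: one concentration, 48 hours, 96-well format. Scoring: percent growth, with anything below 10 considered active.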 Unmarked numbers belong to inactive results. Calls of active or inactive are those of the source.

For `COc1ccc(-c2n[nH]nc2-c2cc(OC)c3c(c2)OCO3)cc1`, the growth in the assay on SK-MEL-2 melanoma was 6.64% (active); with SN12C renal, 23%; in the assay on UO-31 renal, 20.1%; in the assay with TK-10 renal it was 47.7%; in the assay with ACHN renal it was 29.6%; in the assay on CAKI-1 renal it was -2.7% (active). The results for the growth with A498 renal, in the assay with CCRF-CEM leukemia and in the assay with MOLT-4 leukemia were -9.3% (active), -4.86% (active) and -15.3% (active), respectively.

On to `COc1cc(-c2nc(-c3nc4cc(C(=O)c5ccccc5)ccc4[nH]3)cc3c2[nH]c2ccccc23)cc(OC)c1OC`, for which the growth was 87.3% with SK-MEL-2 melanoma; 89.5% with SN12C renal; 73.2% in the assay on UO-31 renal; 106% with TK-10 renal; 87.2% with ACHN renal; 84% in the assay on CAKI-1 renal. Besides, the growth in the assay on A498 renal is 105%; in the assay on CCRF-CEM leukemia, 57.2%; in the assay with MOLT-4 leukemia, 63%.

Consider `CC1=NC(c2ccc(Cl)cc2)C2=C(N1)/C(=C/c1ccc(Cl)cc1)CCC2` (configuration not stated), for which the growth in the assay on SK-MEL-2 melanoma is 98.4%; with SN12C renal it was 102%; with UO-31 renal it was 78.5%; in the assay with TK-10 renal, 129%; in the assay on ACHN renal it was 102%; in the assay on CAKI-1 renal it was 94.7%. The growth with A498 renal is 102%; with CCRF-CEM leukemia, 78.8%; in the assay on MOLT-4 leukemia it was 74.6%.

Take `COc1ccc2nc(C)cc(Nc3ccccc3O)c2c1`: the growth was 67.7% in the assay with SK-MEL-2 melanoma; -22.9% (active) in the assay on SN12C renal; -56.1% (active) in the assay on UO-31 renal; 21.2% in the assay on TK-10 renal; -38.9% (active) in the assay on ACHN renal; -0.0846% (active) in the assay with CAKI-1 renal. Besides, the growth in the assay with A498 renal is 89.8%; in the assay on CCRF-CEM leukemia, 50.7%; with MOLT-4 leukemia it was 87.7%.

In the case of `O=C(c1ccccc1)N(CCCCl)C(=O)N(CCCCl)C(=O)c1ccccc1`, the growth was 103% with SK-MEL-2 melanoma; 81% in the assay with EKVX NSCLC; 94.6% with SN12C renal; 96.8% in the assay on TK-10 renal; 74.9% in the assay with CAKI-1 renal; 99.7% in the assay with CCRF-CEM leukemia. For the same compound, the growth in the assay on MOLT-4 leukemia was 84.4%.

Consider `C/C(=N\OC(=O)Nc1cccc(Cl)c1)c1ccccc1`, for which the growth in the assay with SK-MEL-2 melanoma is 106%; in the assay with SN12C renal it was 95%; in the assay with UO-31 renal, 82.8%; in the assay on TK-10 renal, 109%; in the assay on ACHN renal, 101%; in the assay on CAKI-1 renal, 106%. The growth in the assay with A498 renal was 42.8%; with CCRF-CEM leukemia, 89.1%; with MOLT-4 leukemia, 89.9%.

Take `CC1CCN(Cc2ccc(NC(=O)c3cc4ccc5cccnc5c4[nH]3)cc2)CC1`: the growth with SK-MEL-2 melanoma was 12%; in the assay on SN12C renal it was 33%; in the assay on UO-31 renal it was 36.7%; in the assay on TK-10 renal, 51.1%; in the assay on ACHN renal it was 53.9%; in the assay with CAKI-1 renal, 4.42% (active). The growth in the assay on A498 renal is -8.68% (active); with CCRF-CEM leukemia, 3.08% (active); in the assay on MOLT-4 leukemia it was 11.8%.

Take `O=C1C(Cl)=C(N/N=c2/[nH][nH]/c(=N/NC3=C(Cl)C(=O)c4ccccc4C3=O)c3ccccc23)C(=O)c2ccccc21`: the growth with SK-MEL-2 melanoma was 96.4%; in the assay with SN12C renal, 56.4%; in the assay on UO-31 renal, 54.7%; with TK-10 renal, 130%; with ACHN renal, 61.9%; in the assay with CAKI-1 renal, 104%. Moreover, the growth with A498 renal was 57%; in the assay on CCRF-CEM leukemia, 16.5%; in the assay on MOLT-4 leukemia it was 11.4%.

On to `COc1cc2cc(C(=O)Nc3ccccc3)c(N)nc2cc1OC`, for which the growth in the assay with SK-MEL-2 melanoma was -62% (active); with SN12C renal it was 49.1%; in the assay with UO-31 renal, 5.81% (active); in the assay with TK-10 renal, -48% (active); in the assay on ACHN renal, -0.0696% (active); in the assay on CAKI-1 renal it was -13.8% (active). Also, the figures for the growth in the assay with A498 renal, in the assay with CCRF-CEM leukemia and in the assay with MOLT-4 leukemia were 52.4%, -21.7% (active) and -44.6% (active), respectively.

Turning to `FC(F)(F)C1=NNC(c2ccc3ccccc3c2)=NN1`, the growth in the assay on SK-MEL-2 melanoma is 111%; in the assay on SN12C renal, 93.7%; with UO-31 renal, 65.6%; with TK-10 renal, 129%; with ACHN renal, 90.1%; in the assay with CAKI-1 renal it was 102%. In addition, the growth in the assay on A498 renal was 90.5%; in the assay on CCRF-CEM leukemia, 92.4%; with MOLT-4 leukemia, 107%.

With `O=C(Nc1ccc(OS(=O)(=O)c2ccc(F)cc2)cc1)C12CC3CC(CC(C3)C1)C2`, the growth in the assay on SK-MEL-2 melanoma is 86%; in the assay on SN12C renal it was 77.3%; in the assay with UO-31 renal it was 83.8%; in the assay on TK-10 renal, 87.5%; in the assay with ACHN renal, 76.5%; in the assay on CAKI-1 renal it was 79.2%. The figures for the growth with A498 renal, in the assay on CCRF-CEM leukemia and with MOLT-4 leukemia were 40.4%, 52.1% and 33.3%, respectively.

`CCOC(=O)c1c(NC(=O)c2ccccc2)sc2c(O)c(CN(CC)CC)ccc12`: the growth in the assay on SK-MEL-2 melanoma is 7.87% (active); with SN12C renal, 24.3%; in the assay with UO-31 renal, 37.5%; in the assay on TK-10 renal, 19.8%; in the assay on ACHN renal it was 29.5%; in the assay on CAKI-1 renal it was 1.51% (active). Besides, the growth in the assay on A498 renal is -22.7% (active); in the assay on CCRF-CEM leukemia, 5.79% (active); in the assay with MOLT-4 leukemia, 14%.

For the compound `N#CC1=C(N)Oc2nc[nH]c(=O)c2C1c1cccs1` (configuration not stated), the growth in the assay on SK-MEL-2 melanoma was 113%; in the assay with SN12C renal, 105%; in the assay on UO-31 renal it was 97.1%; with TK-10 renal, 105%; in the assay on ACHN renal, 101%; in the assay with CAKI-1 renal, 94.9%. Besides, the growth in the assay on A498 renal is 107%; with CCRF-CEM leukemia, 95%; in the assay with MOLT-4 leukemia it was 94.3%.

On to `CSC1=NC(=Nc2c(C)cccc2C)C2(CCC(C(C)(C)C)CC2)N1c1ccc(Cl)cc1` (configuration not stated), for which the growth is 49.9% with SK-MEL-2 melanoma; 42.1% in the assay on SN12C renal; 34.8% in the assay on UO-31 renal; 61.3% in the assay with TK-10 renal; 34.5% with ACHN renal; 12% with CAKI-1 renal. Further, the values for the growth in the assay with A498 renal, in the assay with CCRF-CEM leukemia and with MOLT-4 leukemia were 71.5%, 36.9% and 23.5%, respectively.

In the case of `COc1cccc(NC(=O)c2c(-c3ccccc3)c(-c3ccccc3)n[nH]c2=O)c1`, the growth in the assay on SK-MEL-2 melanoma is 134%; in the assay on SN12C renal, 96.7%; with UO-31 renal, 86.7%; in the assay with TK-10 renal, 120%; in the assay on ACHN renal, 94%; in the assay on CAKI-1 renal, 86.9%. The results for the growth in the assay with A498 renal and with MOLT-4 leukemia were 96.9% and 67.8%, respectively.
